About 2,600 (0.84%) of roughly 310,000 compounds were called active.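 Rule for the calls: active = B-score over 3 SD under the library average, and starting fluorescence ratio not unusually high; inactive = the rest.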 What follows is part of a selection rich in actives, with near analogues and random picks from the rest. Where a structure was tested more than once in an assay, its records may differ in their call.
These compounds were tested against High affinity choline transporter 1 (Homo sapiens) (UniProt Q9GZV3) (assay: inhibits the human high affinity choline transporter (AID 488975;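 for B-score: choline stimulus applied at its EC90 after an EC20 pre-addition; B-score computed on integrated fluorescence ratio after choline addition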)). Details: CHT-expressing cells, membrane potential dye, choline response, at 10 µM; stronger effect = lower value.
Sequence of High affinity choline transporter 1 (Homo sapiens) (Q9GZV3 whole entry, looked up): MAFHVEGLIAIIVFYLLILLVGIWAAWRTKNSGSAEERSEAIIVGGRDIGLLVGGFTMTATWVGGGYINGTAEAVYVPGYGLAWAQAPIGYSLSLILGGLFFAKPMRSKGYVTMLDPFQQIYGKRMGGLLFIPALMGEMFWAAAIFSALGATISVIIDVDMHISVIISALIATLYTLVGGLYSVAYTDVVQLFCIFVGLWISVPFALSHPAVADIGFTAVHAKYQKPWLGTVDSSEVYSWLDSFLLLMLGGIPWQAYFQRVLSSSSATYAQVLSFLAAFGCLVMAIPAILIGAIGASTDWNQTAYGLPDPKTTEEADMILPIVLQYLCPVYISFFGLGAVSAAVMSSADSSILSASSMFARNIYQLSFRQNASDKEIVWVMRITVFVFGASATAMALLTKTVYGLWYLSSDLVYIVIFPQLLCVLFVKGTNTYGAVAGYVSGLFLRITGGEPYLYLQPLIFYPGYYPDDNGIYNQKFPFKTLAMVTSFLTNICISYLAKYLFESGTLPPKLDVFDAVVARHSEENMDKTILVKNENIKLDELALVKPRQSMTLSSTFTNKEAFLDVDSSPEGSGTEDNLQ

Row | Compound | B-score | outcome
1 | Cc1csc(=O)n1CC(=O)OCC(=O)N(CC(C)C)c1c(N)n(Cc2ccccc2)c(=O)[nH]c1=O | inactive | 
2 | CC1(C)CC(=O)c2sc(N)nc2C1 | inactive | 
3 | N=c1oc2ccccc2cc1C(=O)NCc1ccccc1 | inactive | 
4 | COc1ccccc1OCCCCCCN1CCN(C)CC1 | inactive | 
5 | CCOCCCN(C)C1CCN(C(=O)c2oc3ccccc3c2NC(=O)Cc2cccc([N+](=O)[O-])c2)CC1 | inactive | 
6 | CCN(CC)Cc1c(C(=O)N/N=C/c2cccc(OCc3ccc(F)cc3)c2)nnn1-c1nonc1N | -5.26 (active) | 
7 | O=C(/C=C/c1ccc([N+](=O)[O-])o1)NNC(=O)c1ccc(F)cc1 | inactive | 
8 | COc1cnn(-c2ccc([N+](=O)[O-])cc2)c(=O)c1Cl | inactive | 
9 | Cc1ccc(Cc2nnc(SCC(=O)Nc3ccccc3C)[nH]c2=O)cc1 | inactive | 
10 | CCC1(c2ccccc2)NC(=O)N(CC(=O)c2ccc3c(c2)OCO3)C1=O (stereo not given) | inactive | 
11 | CCOC(=O)N1CCN(C(=O)C2CCN(c3ncnc4c3sc3cccc(F)c34)CC2)CC1 | -5.37 (active) | 
12 | CC1(C)S[C@@H]2[C@H](N=CN3CCCCCC3)C(=O)N2[C@H]1C(=O)O | inactive | 
13 | Cc1occc1C(=O)N/N=C/c1ccc(-c2cccc([N+](=O)[O-])c2)o1 | inactive | 
14 | CC1CCN(CCCNC(=O)CN2C(=O)CSc3ccc(S(=O)(=O)N4CCCCC4)cc32)CC1 | -5.37 (active) | 
15 | C/C(=N\N=C(N)N)c1ccc(Cl)cc1 | -9.9 (active) | 
16 | Nc1c(C(=O)Nc2ccc3c(c2)OCCO3)nnn1Cc1ccccc1 | inactive | 
17 | O=C(NCCCn1ccnc1)Nc1ccc(Cl)cc1Cl | inactive | 
18 | O=C(C1CCN(S(=O)(=O)c2ccc(Br)s2)CC1)N1CCN(C2CCCCC2)CC1 | inactive | 
19 | O=S(=O)(c1cccc(-c2cn3ccccc3n2)c1)N1CCCC1 | inactive | 
20 | CCNC(=O)CC1C(=O)N(c2ccc(F)cc2)C(=O)N1CCc1sccc1C (stereo not given) | -5.75 (active) | 
21 | CCN1C(=O)[C@@H]2[C@@H](c3ccc(-c4ccccc4)cc3)N3CCCC[C@@]3(C(=O)OC)[C@@H]2C1=O | inactive | 
22 | O=C(CC(Cc1ccccc1)C(=O)O)NCCc1ccc2c(c1)OCO2 (stereo not given) | inactive | 

Row | Compound | B-score | outcome
23 | O=S(=O)(c1cccc(-c2nnc(SC(F)F)n2-c2ccccc2)c1)N1CCCCC1 | -6.54 (active) | 
24 | CCOc1ccccc1N1CN(Cc2ccccc2)CNC1=S | inactive | 
25 | COc1ccc(-c2ccc3nnc(SCC(=O)Nc4ccc(NC(C)=O)cc4)n3n2)cc1 | inactive | 
26 | CCOC(=O)c1nnn2c3ccccc3c(=O)n(C)c12 | inactive | 
27 | CC1(C)SC2C(NC(=O)COc3ccccc3)C(=O)N2C1C(=O)O (stereo not given) | -6.15 (active) | inactive
28 | Cc1ccc2nc(Nc3ccccc3)cc(C)c2c1 | -8.75 (active) | 
29 | CC(OC(=O)CCCOc1ccccc1)C(=O)Nc1ccc(Cl)cn1 (stereo not given) | inactive | 
30 | O=C(c1ccc(F)cc1)N1CCC(C(=O)N2CCN(S(=O)(=O)c3ccccc3Br)CC2)CC1 | inactive | 
31 | O=C(Cc1c[nH]c2ccccc12)OCCOC(=O)Cc1c[nH]c2ccccc12 | inactive | 
32 | CCN(CC(=O)Nc1c(F)cccc1F)C(=O)C1CCC1 | inactive | 
33 | Cc1nn(CC(=O)NCC2CCCO2)c(=O)c2cc3ccccc3n12 (stereo not given) | -5.7 (active) | 
34 | COc1ccccc1C(=O)NC(CCSC)C(=O)N1CCN(C/C=C/c2ccccc2)CC1 (stereo not given) | inactive | 
35 | COc1ccccc1/C=N/Nc1nc(C)c(C(C)=O)s1 | inactive | 
36 | Cc1sc2ncnc(N3CCC(C(=O)NNC(=O)c4ccc(F)cc4)CC3)c2c1C | inactive | 
37 | COc1cccc(CNC(=O)C(=O)NCCC2CCCCN2S(=O)(=O)c2ccc(C)cc2)c1 (stereo not given) | inactive | 
38 | Cc1ccc([N+](=O)[O-])cc1S(=O)(=O)N1CCCN(C)CC1 | inactive | 
39 | O=C(CCN1CCN(C/C=C/c2ccccc2)CC1)Nc1cccc(F)c1 | inactive | 
40 | CCN(CC)CCC(c1ccc2c(c1)OCO2)c1c(OC)cc(OC)c2c(-c3ccccc3)cc(=O)oc12 (stereo not given) | -6.84 (active) | 
41 | CC(C)Oc1ccc(S(=O)(=O)N2CCOCC2)cc1NC(=O)C1CSC2(C)CCC(=O)N12 (stereo not given) | inactive | 
42 | COc1ccc(C(=O)N(Cc2ccccc2)c2ccc(C)cc2)cc1S(=O)(=O)N1CCOCC1 | inactive | 
43 | COc1cc(C2C(C(=O)c3cccs3)=C(O)C(=O)N2CCN2CCOCC2)ccc1OCCC(C)C (stereo not given) | inactive | 
44 | Brc1cnc2ccccc2c1N1CCCCC1 | inactive | 

Row | Compound | B-score | outcome
45 | CN(C)c1ccc(Nc2c3c4c(cccc4n(C)c2=O)C(=O)c2ccccc2-3)cc1 | -9.73 (active) | 
46 | CCCCCCCN=C(C)c1ccccc1O | inactive | 
47 | O=C(Oc1ccc(-c2nnco2)cc1)c1ccc(F)c(S(=O)(=O)N2CCOCC2)c1 | inactive | 
48 | NC(=O)NCCCC(=O)O | inactive | 
49 | COc1ccccc1C(CNC(=O)c1cccc(NS(=O)(=O)c2ccc(Br)cc2)c1)N(C)C (stereo not given) | inactive | 
50 | COc1ccc(Cc2nnc(SCC(=O)Nc3ccc(C)c(Cl)c3)[nH]c2=O)cc1 | inactive | 
51 | Cc1nn(C)c(C)c1NS(=O)(=O)c1ccc(OC(F)(F)F)cc1 | inactive | 
52 | COc1ccc(CC2c3cc(OC)c(OC)cc3CC[N+]2(C)CCC(=O)OCCCCCOC(=O)CC[N+]2(C)CCc3cc(OC)c(OC)cc3C2Cc2ccc(OC)c(OC)c2)cc1OC (stereo not given) | inactive | 
53 | COc1ccc(C(=O)Nc2ccc(S(=O)(=O)Nc3onc(C)c3C)cc2)cc1OC | inactive | 
54 | CCOC(=O)c1c(C)oc2cc(Sc3ccccc3)c(O)c(O)c12 | inactive | 
55 | N=c1c2c(-c3ccccc3)c(-c3ccccc3)n(Cc3ccccc3)c2ncn1CCCO | -9.35 (active) | 
56 | COC(=O)CN1C(=S)N(c2ccccc2)C(=O)C1CC(=O)Nc1ccc(Cl)cc1 (stereo not given) | inactive | 
57 | CN(c1ccccc1)S(=O)(=O)c1ccc(Cl)c(C(=O)OCC(=O)NCc2ccco2)c1 | inactive | 
58 | Cc1ccc(C)c(OCCC(=O)Nc2cccc(S(=O)(=O)N3CCCC3)c2)c1 | inactive | 
59 | COc1ccc(OCC(=O)OCCN(C)C)cc1 | -11 (active) | 
60 | COc1ccc2c(c1)OC(O)(C(F)(F)C(F)F)CC2=O (stereo not given) | -5.18 (active) | 
61 | CCOC(=O)c1cc(NC(=O)c2cccnc2)ccn1 | inactive | 
62 | CC1(C)CC(=O)c2ccc(O)cc2O1 | inactive | 
63 | COc1cc(OC)cc(C(=O)Nc2ccc(S(=O)(=O)Nc3cc(C)on3)cc2)c1 | inactive | 
64 | OCc1ccc(-c2ccccc2)c(-c2ccccc2)c1 | inactive | 
